Measured values: PubChem BioAssay AID504327 (National Center for Advancing Translational Sciences (NCATS), 2011)
Values joined by “and” are separate entries in the source; they are usually repeats but may differ in a detail not shown here. Identical values can stand only once. The whole screen tested about 390,000 compounds, of which about 820 (0.21%) were called active. A call without a number means that no potency is given here. Inconclusive results (about 3%) are left out. Calls come from the whole dose curve; as a rule, active = well fitted inhibition curve with a large enough effect; inconclusive = small, poorly fitted or top-dose-only effect, or another doubt; inactive = no such curve, though single readings can be large or run the other way. Only a selection was taken, and actives are over-represented in it overall. More than one record can exist for a structure, and the calls need not agree.
Potency is the fitted concentration of half-maximal effect.

Each compound was assayed against Histone acetyltransferase KAT2A (Homo sapiens) (UniProt Q92830) (assay: qHTS Assay for Inhibitors of GCN5L2). Conditions: GCN5L2 HAT assay, ThioGlo1 CoA-SH fluorescence; series mostly up to 58.9 µM.
Chain of Histone acetyltransferase KAT2A (Homo sapiens) (Q92830 whole entry, looked up): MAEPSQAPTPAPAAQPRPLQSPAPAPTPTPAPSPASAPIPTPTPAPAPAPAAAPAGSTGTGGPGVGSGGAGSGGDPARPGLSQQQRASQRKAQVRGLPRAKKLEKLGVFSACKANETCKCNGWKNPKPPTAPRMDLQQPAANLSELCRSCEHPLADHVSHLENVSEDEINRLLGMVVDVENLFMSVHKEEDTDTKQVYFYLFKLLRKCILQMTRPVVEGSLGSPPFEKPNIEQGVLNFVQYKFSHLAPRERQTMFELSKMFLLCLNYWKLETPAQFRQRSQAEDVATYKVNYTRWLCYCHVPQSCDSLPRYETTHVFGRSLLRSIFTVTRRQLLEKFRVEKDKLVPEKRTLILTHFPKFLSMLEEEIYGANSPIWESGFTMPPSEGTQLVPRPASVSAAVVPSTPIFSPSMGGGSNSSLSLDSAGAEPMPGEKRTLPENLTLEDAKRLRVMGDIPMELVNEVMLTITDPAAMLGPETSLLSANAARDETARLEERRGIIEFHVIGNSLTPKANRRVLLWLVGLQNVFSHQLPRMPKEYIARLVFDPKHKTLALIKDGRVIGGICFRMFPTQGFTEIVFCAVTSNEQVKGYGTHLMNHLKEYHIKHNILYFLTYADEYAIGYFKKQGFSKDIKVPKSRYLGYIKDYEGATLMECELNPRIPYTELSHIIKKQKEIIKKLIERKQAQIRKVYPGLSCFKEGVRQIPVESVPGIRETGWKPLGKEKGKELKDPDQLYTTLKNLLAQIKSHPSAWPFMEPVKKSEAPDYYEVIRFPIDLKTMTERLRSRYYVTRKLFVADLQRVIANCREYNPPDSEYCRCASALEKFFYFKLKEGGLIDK
Description: Histone acetyltransferase (HAT) enzymes transfer a […] group from acetyl-coenzyme A to the epsilon-amino group of conserved lysine residues of N-terminal histone tails. Acetylation results in charge neutralization of this positively charged amino acid, decreasing interactions with the […] backbone and making the DNA more accessible for transcription. HATs have been recognized as an emerging drug target for treatment of cancer, diabetes, asthma, chronic obstructive pulmonary disease, cardiac disease, and viral infection. Protein identified with HAT activity include the […] like 2 (GCN5L2, a.ka. Histone acetyltransferase KAT2A) which acetylates histone H3 at Lys9, 14, 18, 13, and to lesser extent histones H4 and H2B. This activates transcription of the gene by modulating chromatin structure and installing the acetyllysine recognition mark for bromodomain-containing coactivator proteins.
A quantitative high throughput screen was developed to identify small molecule inhibitors. The assay is based on the principle that it measures formation of reduced CoA with the pro-fluorescent maleimide derivative ThioGlo1 that becomes fluorescent upon reaction with the free thiol of CoA.
A large number of artifacts are expected in this primary screen, compounded by the assay format (fluorescent artifacts) and by the high top concentration tested for each substance. This BioAssay data deposition should be used with caution, and counterscreen and secondary assay validation is essential since very few actives from the primary screen are expected to be true inhibitors of GCN5L2.
[2] Yasgar, et al. Compound Management for Quantitative High-Throughput Screening. JALA. 2008 Apr;13(2):79-89.
[3] Inglese, et al. Quantitative high-throughput screening: a titration-based approach that efficiently identifies biological activities in large chemical libraries. Proc Natl Acad Sci. 1;103(31):11473-8. 2006. PMID: 16864780
NIH Molecular Libraries Probe Production Network [MLPCN]
NIH Chemical Genomics Center [NCGC]
Structural Genomics Consortium (SGC)
To each well of a 1,536w plate, 3ul of GCN5L2 (final concentration 20nM, in 50mM HEPES, 0.1mM EDTA (pH 7.5), 0.01% Tween-20 buffer) are added using a Kalypsys dispenser. Only buffer is added to some wells as a control. A Kalypsys pin-tool transferred 23nl of library compound solution in DMSO to each well, as well as the control inhibit garcinol. . Following a 15 min incubation of enzyme with compounds at room temperature, 1ul mixture of ThioGlo1 (50uM final), H3(1-25) peptide (75uM final), and Acetyl-CoA (70uM final) is added. Plates are read immediately on the ViewLux (PerkinElmer) (Ex340nm/Em540nm) for a 0 min read, incubated for 20 min at room temperature, and read again on the ViewLux with the same settings. The initial read was carried out to identify compounds that are potentially fluorescent.
With `CC(=O)c1c(O)c(C)c(O)c(Cc2c(O)c3c(c(C(=O)/C=C\c4ccccc4)c2O)OC(C)(C)C=C3)c1O` the Potency was 35.5 µM (active). In the case of `CNCC[C@H](Oc1ccc(C(F)(F)F)cc1)c1ccccc1`, the Potency is reported as “inactive and 8.91 µM (active)”. For `CC(C)(O)c1[se]c2ccccc2c1I`, the Potency was “inactive”. In the case of `CC[C@@H]1CN2CC[C@@H]1C[C@H]2[C@H](O)c1ccnc2ccc(OC)cc12`, the Potency is reported as “inactive”. With `C[C@H]1C/C=C/[C@@H]2[C@@H]3O[C@]3(C)[C@@H](C)[C@H]3[C@H](Cc4ccccc4)NC(=O)[C@]32OC(=O)O/C=C/[C@](C)(O)C1=O` the Potency was “inactive”. With `CC(=O)[O][Sn]([c]1ccccc1)([c]1ccccc1)[c]1ccccc1` the Potency was 4.47 µM (active). In the case of `COc1ccc2[nH]cc(CCNCc3ccc(Br)cc3)c2c1`, the Potency is reported as “inactive”. With `NCCc1c[nH]c2ccc(O)cc12` the Potency was “inactive and 11.2 µM (active)”. For `CN[C@@H]1C[C@H]2O[C@@](C)([C@@H]1OC)n1c3ccccc3c3c4c(c5c6ccccc6n2c5c31)C(=O)NC4`, the activity change, negative = inhibition was 4.47% [at 12.7 µM] (inactive). For `CCCCCCCCCCCCCC(=O)O[C@@H]1[C@@H](C)[C@@]2(O)[C@@H](C=C(CO)C[C@]3(O)C(=O)C(C)=C[C@@H]23)[C@@H]2C(C)(C)[C@]12OC(C)=O`, the Potency was “inactive”. In the case of `O=C1CCc2cccc3c2N1CC3`, the Potency is reported as “inactive”. With `CCC(C)C(=O)O[C@@H]1C[C@@]2(C)C(c3ccoc3)OC(=O)CC23OC2(C)O[C@@]14[C@@]1(C)C(CC(=O)OC)C5(C)CC1(O)C(O)(C5OC(=O)C1(C)OC1C)C(OC(C)=O)[C@@]34O2` (stereo not given in full) the Potency was “inactive”. For `COc1ccc2c3c1OC1CC(O)C=C[C@@]31CCN(C)C2` (stereo not given in full), the Potency was “inactive”. In the case of `N#Cc1cc(Br)c(O)c(Br)c1`, the Potency is reported as “inactive”. `N#Cc1c(Cl)c(Cl)c(Cl)c(C#N)c1Cl` was tested, and the Potency was “inactive”. For `C[C@@H]1C[C@H]2CC[C@H](O2)[C@H](C)C(=O)O[C@@H](C)C[C@@H]2CC[C@@H](O2)[C@@H](C)C(=O)O[C@H](C)C[C@H]2CC[C@H](O2)[C@H](C)C(=O)O[C@@H](C)C[C@@H]2CC[C@@H](O2)[C@@H](C)C(=O)O1`, the Potency was “inactive”. For `Nc1ccc(-c2ccc(N)c(N)c2)cc1N`, the Potency was “inactive”. `COc1ccc(N2C(=O)/C(=C/c3ccco3)C(=O)NC2=S)cc1` was tested, and the Potency was 17.8 µM (active). In the case of `COC(=O)N1C(c2ccccc2)C1c1ccccc1` (stereo not given), the Potency is reported as “inactive”. For `CC(C)C(N)C(=O)OCCOCn1cnc2c(=O)[nH]c(N)nc21` (stereo not given), the Potency was “inactive”. `C[C@]12O[C@H](C[C@@]1(O)C(=O)O)n1c3ccccc3c3c4c(c5c6ccccc6n2c5c31)CNC4=O` was tested, and the Potency was “inactive”. In the case of `C=CCN1CCC2(C)c3cc(O)ccc3CC1[C@@H]2C` (stereo not given in full), the Potency is reported as “inactive”. In the case of `CCCCCCCCCCCCN=C(N)N`, the Potency is reported as “inactive”. With `CN(C)[C@@H]1C(=O)C(C(N)=O)=C(O)[C@@]2(O)C(=O)C3=C(O)c4c(O)cccc4[C@@](C)(O)C3CC12` (stereo not given in full) the Potency was “inactive”. With `CCN(CC)c1nc(C)cc(OP(=S)(OC)OC)n1` the Potency was “inactive”. `CN1CCCC(=C(c2cccs2)c2cccs2)C1` was tested, and the Potency was “inactive”. In the case of `N#CC(C#N)=Cc1cc(O)c(O)c([N+](=O)[O-])c1`, the Potency is reported as “inactive”. For `C[C@]12CC[C@@H]3c4ccc(O)cc4C[C@@H](CCCCCCCCCS(=O)CCCC(F)(F)C(F)(F)F)C3[C@@H]1CC[C@@H]2O` (stereo not given in full), the Potency was “inactive”. With `CC(=O)c1c(O)c(C)c(O)c(Cc2c(O)c3c(c(C(=O)/C=C/c4ccccc4)c2O)OC(C)(C)C=C3)c1O` the Potency was “inactive and 11.2 µM (active)”. With `Cc1cccc2c(CCN)c[nH]c12` the Potency was “inactive”. `CC(=O)Oc1ccccc1C(=O)Nc1ncc([N+](=O)[O-])s1` was tested, and the Potency was “inactive”. `CC(C)(c1ccc(OC[C@@H]2CO2)cc1)c1ccc(OC[C@H]2CO2)cc1` was tested, and the Potency was “inactive”. With `Cc1cccc2c3c(ccc12)C1=C(C(=O)C3=O)C(C)CO1` (stereo not given) the Potency was 31.6 µM (active). With `CO[C@@H]1C[C@@H](C[C@H]2CC[C@H](C)[C@@H]([C@@H](C)C(=O)O)O2)O[C@]2(O[C@](C)([C@H]3CC[C@@](C)(C4OC([C@H]5O[C@@](O)(CO)[C@H](C)C[C@@H]5C)C[C@@H]4C)O3)C[C@H]2C)[C@@H]1C` (stereo not given in full) the Potency was “inactive”. In the case of `COC([CH2][Hg])CNC(=O)c1ccccc1OCC(=O)O` (stereo not given), the Potency is reported as 0.891 µM (active). For `CC(C)(Cc1c[nH]c2ccc(Cl)cc12)NCCOc1ccccc1OCC1CC1`, the Potency was “inactive”. With `CCCCC/C=C\C/C=C\C/C=C\C/C=C\CCCCCC(=O)NCCO` the Potency was “inactive”. In the case of `CN(C)C[C@H]1CCCC[C@]1(O)c1cccc(O)c1`, the Potency is reported as “inactive”. In the case of `CCCCC/C=C\C/C=C\C/C=C\C=C\[C@H](CCCC(=O)O)OO`, the Potency is reported as “inactive”. In the case of `CCOc1ccc(S(=O)(=O)NCc2ccc3c(c2)OCO3)cc1C`, the Potency is reported as “inactive”. With `CCCN(C/C=C/I)C1CCc2ccc(O)cc2C1` (stereo not given) the Potency was “inactive”. For `CC(C)=CCC[C@]1(C)[C@@H](CC=C(C)C)C[C@@]2(CC=C(C)C)C(=O)[C@]1(C(=O)C(C)C)C(=O)C(CC=C(C)C)=C2O`, the Potency was 28.2 µM (active). In the case of `COc1ccc2c3c1O[C@H]1C[C@@H](O)C=C[C@@]31CCN(C)C2`, the Potency is reported as “inactive”. For `c1ccc(N2CC[C@@]3(CCCNC3)C2)nc1`, the Potency was “inactive”. In the case of `COc1ccccc1-c1[se]c2ccccc2c1I`, the Potency is reported as “inactive”.
